Vaccinia mCherry – qHTS for Stage-Specific Inhibitors of Vaccinia Orthopoxvirus: mCherry Reporter Primary qHTS | 310,000 tested, 0.63% active | Vaccinia virus mCherry reporter infection, fluorescence | Potency, µM (highest dose often 36.5 µM), most hits filed as inhibitors; calls by dose curve; tested in A549 cells; further: nearly all actives have a fitted effect of over 35% in size
FMDV inh – High Throughput Screening for Foot and Mouth Disease Virus Antivirals | FMDV antiviral cell-based qHTS | Potency, µM (highest dose often 57.9 µM), usual class: inhibitors | 410,000 tested, 1.2% active | AID 1159524, 2015; calls by dose curve; tested in HEK293T cells; further: read-out not given here; nearly all actives have a fitted effect of over 45% in size
HCMV antiviral – qHTS Assay for inhibitors of the human cytomegalovirus (HCMV); AID 1259415, 2018; HFF cells, HCMV-luciferase reporter, 72 h; hits give low values; activity change, negative = inhibition, % at 57.5 µM; 410,000 tested, 4.5% active; in the data active means activity change below about -60%; inconclusive means no clear call, values can overlap the other calls; inactive means above about -39%
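Compounds were evaluated in HFFs infected with an HCMV luciferase reporter virus (MOI 1 PFU/cell). Luciferase in lysates collected 72 h post infection served as the replication measure.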
HCV inh – qHTS Assay for Inhibitors of Hepatitis C Virus (HCV). Huh7.5.1 HCVcc-Cre infection, luciferase reporter, 44 h. Potency, µM (top dose mostly 41.8 µM), actives largely listed as inhibitors. 340,000 tested, 3.4% active; active means well fitted inhibition curve with a large enough effect; inconclusive means small, poorly fitted or top-dose-only effect, or another doubt; inactive means no such curve, though single readings can be large or run the other way
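Cells seeded at 1,000/well and cultured 4 h, then compounds added followed by HCVcc-Cre virus (~0.5 moi). After 44 h further culture, luciferase substrate was added, plates held 15 min at room temperature, and luminescence read for 15 sec.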
Vaccinia Venus – qHTS for Stage-Specific Inhibitors of Vaccinia Orthopoxvirus: Venus Reporter Primary qHTS | Vaccinia virus Venus reporter expression, fluorescence | Potency, µM (top dose mostly 36.5 µM), usual class: inhibitors | 330,000 tested, 0.46% active; calls by dose curve; tested in A549 cells; further: nearly all actives have a fitted effect of over 30% in size
Numbers stand for hits; n = inactive; u = inconclusive; x = no result shown; [ ] = another dose, or the depositor's remark. Compounds with a hit are over-represented: about 7.3% of the library has one in this group of screens.

SMILES | Vaccinia mCherry | FMDV inh | HCMV antiviral | HCV inh | Vaccinia Venus
O=C(C1CC(=O)N(c2ccc3c(c2)OCCO3)C1)N1CCN(c2ccccc2)CC1 (stereo not drawn) | n | u | -70 | n | n
CC1=C(C(=O)Nc2cccc(Cl)c2C)C2(CCCCCC2)OC1=O | n | n | u | x | n
COc1cccc(NC(=O)Cn2c(=O)ccc3cc(S(=O)(=O)N4CCC(C)CC4)ccc32)c1 | n | n | n | x | n
CC(NC(=O)c1cc(Br)ccc1Br)c1ccccc1 (stereo not drawn) | x | x | n | x | x
C=C(C)C1CC[C@]2(CO)CC[C@@]3(C)[C@H](CCC4[C@@]5(C)CCC(O)C(C)(C)C5CC[C@@]43C)C12 (stereo partly drawn) | n | n | x | x | n
C=C(C)CNC(=S)NNC(=O)CCn1c2cc(Cl)ccc2c2ccc(Cl)cc21 | n | n | n | n | n
C[C@H](NC(=O)c1nc[nH]c1C(=O)NCCCCCNC(=O)OC(C)(C)C)C(=O)OC(C)(C)C | n | u | u | 11.2µM | n
COc1cc(OC)cc(OC(=O)C2CCN(S(=O)(=O)c3ccc(OC)c(OC)c3)CC2)c1 | n | n | n | n | n
Cc1ccc2nc(Nc3nc(-c4ccccc4)cc(=O)[nH]3)nc(C)c2c1 | x | n | -67 | u | u
CC(=O)Nc1ccc(NC(=O)CSc2nc3ccccc3nc2N2CCCCC2)cc1 | n | n | n | n | n
CC(=O)N1CC(C)Sc2ccc(S(=O)(=O)NCCc3ccc(C)cc3)cc21 (stereo not drawn) | x | n | u | 11µM | x
COc1cccc(CNC[C@H]2O[C@@H](n3ccc(N)nc3=O)[C@H](O)[C@@H]2O)c1OCc1ccc(F)cc1Cl | n | n | n | x | n
NS(=O)(=O)c1ccc(CNc2ncnc3sccc23)cc1 | n | n | n | n | n
CC(C)Oc1ccc(Br)cc1/C=N\NC(N)=S | 5.62µM | u | u | u | 7.94µM
Cc1ccc(Cn2c(=O)n(Cc3ccccc3Cl)c(=O)c3cccnc32)cc1 | n | n | n | x | n
Cc1ccc(C(=O)O/N=C(\N)c2ccccn2)c(Cl)c1 | x | 10µM | -80 | n | x
Cc1ccccc1NC(=O)c1sc(NC(=O)COc2ccccc2)c(C#N)c1C | n | u | n | n | n
COc1ccccc1NS(=O)(=O)c1cc(NC(=O)COc2ccccc2F)ccc1N1CCOCC1 | n | n | n | u | n
Oc1c(CNc2ccccc2)cc(COCc2ccccc2)c2cccnc12 | x | u | -100 | x | x
COc1ccc(/C=N/NC(=O)c2ccccc2Cl)cc1CSc1nc2ccccc2s1 | x | n | u | u | x
COc1ccc(Cl)cc1N1C(=O)CN(Cc2cc(OC)c(OC)c(OC)c2)C1=S | x | n | n | 15.8µM | x
CC1CC(O)[C@]2(O)[C@]13CC(=O)OC[C@@]2(C)[C@@](C)(O)C(=O)C3 (stereo partly drawn) | n | n | x | x | n
CCn1c(SCc2cccc(F)c2)nc2c(c1=O)SCC2 | n | u | -60.5 | n | n
CCCCC[C@H](O)/C=C/C1C(=O)C=C[C@H]1C/C=C\CCCC(=O)OC (stereo partly drawn) | n | 25µM | -110 | u | n
CC(=O)N(Cc1ccc(F)cc1)C1=C(NCc2ccccc2)C(=O)c2ccccc2C1=O | 2.51µM | 35.5µM | x | 5.01µM | 3.55µM
SMILES | Vaccinia mCherry | FMDV inh | HCMV antiviral | HCV inh | Vaccinia Venus
CCCCCCCCN1C(=O)[C@H](CC(=O)NCCCC)C[C@@]2(C(=O)OC)CC(C)(C)CC=C12 | n | n | n | x | n
CCCCOc1cc(NCc2ccccc2)c2ncn(C(C)C)c2c1 | n | n | u | 11.2µM | u
Cc1cccc(CCN2C(Nc3ccccc3)=NC[C@@H]2CC(C)C)c1 | n | u | u | 2.82µM | n
Cc1ccc(NC(=O)c2nn(C34CC5CC(CC(C5)C3)C4)cc2[N+](=O)[O-])cc1 | x | n | -75.6 | u | x
COc1cc(CCNC2=CC(=O)c3ncccc3C2=O)ccc1O | 10µM | 40µM | n | u | 10µM
O=C(Oc1ccccc1)N1CCC2(CCCN(c3ccc(-c4ccccc4)cc3)C2)CC1 | x | n | x | x | x
COc1c(Cl)cc(C(=O)Nc2cccc(-c3nc4ccccc4[nH]3)c2)cc1Cl | n | u | u | x | n
NC(=O)c1ccc(N=Cc2ccc([N+](=O)[O-])s2)cc1 | n | u | -97 | u | n
CCC(Sc1nc2ccccc2c2nc(CCc3c(C)n[nH]c3C)nn12)C(=O)Nc1ccc(OC)cc1 (stereo not drawn) | n | n | n | x | n
COc1ccc(Cl)cc1-c1cc(C(=O)NCc2ccc(C(F)(F)F)cc2)[nH]n1 | n | n | n | x | n
O=C(O)CCn1cc(C=C2C(=O)NC(=O)NC2=O)c(-c2ccc(Br)cc2)n1 | n | n | n | n | n
CCCN1CCN(C(=O)c2oc3c(Cl)cccc3c2C)CC1 | n | n | n | n | n

Compound activity as filed in PubChem BioAssay.
